The record followed here is PubChem BioAssay (Tox21).

Records with an inconclusive call do not appear. A call without a number means that no potency is given here. Activity calls are given as the source filed them. Unless noted, calls come from the whole dose curve; as a rule, active = well fitted curve in the direction sought with a large enough effect in the repeat runs; inconclusive = weak or mixed curves; inactive = no such curve, though single readings can be large; an effect the other way counts as inactive or inconclusive.

Tested on in the first test: not listed separately
As to the kind of experiment: qHTS assay to identify small molecule antagonists of the thyroid receptor (TR) signaling pathway - cell viability counter screen (AID 743064). Note: nearly all actives have a fitted effect of over 50% in size. Note: potency is the fitted concentration of half-maximal effect. Conditions: GH3.TRE-Luc viability, CellTiter-Fluor, 24 h; series mostly up to 70.3 µM. In a few lines: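 Counter screen for cytotoxicity: compound plus T3 (1 nM final) on GH3.TRE-Luc cells, 23.5 h at 37 °C, then fluorescence viability readout with CellTiter-Fluor.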
On to `O=C(O)/C=C/c1ccc(Cn2ccnc2)cc1`, for which the Potency result was “inactive”.

Take `O=C(O)c1ccccc1S`: the Potency result is “inactive”.

In the case of `CCCCC1CCCCC(=O)O1` (configuration not stated), the Potency result was “inactive”.

Regarding `CCCCCCCCCCCCCCCCCCOCC(O)CO` (configuration not stated), the Potency entry was “inactive”.

Turning to `O=S(=O)(O)c1ccccc1O`, the Potency result is “inactive”.

On to `CCc1cc(S(=O)(=O)O)c2cc(C(C)C)cccc1-2`, for which the Potency entry was “inactive”.

Turning to `C=C(C)[C@@H]1CCC2=CC(=O)C[C@@H](C)[C@]2(C)C1`, the Potency result is “inactive”.

As to `C=C(C)[C@H]1CC=C(C)CC1`, the Potency result was “inactive”.

As for `c1ccc(SCCSc2ccccc2)cc1`, the Potency entry is “inactive”.

`COC(C(=O)O)c1ccccc1` (configuration not stated): the Potency result is “inactive”.

As for `CC1=CC(C)C(C=O)C(C)C1` (configuration not stated), the Potency entry is “inactive”.

`c1cc(CN2CCCCC2)cc(OCCCNc2nc3ccccc3s2)c1`: the Potency was 11.9 µM (active).

In the case of `COC(=O)[C@H]1[C@H]2C[C@@H]3c4[nH]c5cc(OC)ccc5c4CCN3C[C@H]2C[C@@H](OC(=O)COc2ccc(OC)cc2)[C@@H]1OC`, the Potency entry is “inactive”.

Regarding `CN1[C@@H]2CC[C@H]1CC(NC(=O)n1c(=O)[nH]c3ccccc31)C2` (some centres not stated), the Potency entry was “inactive”.

For the compound `COc1ccc(N=[N+]([O-])c2ccc(OC)cc2)cc1`, the Potency result is “inactive”.

As for `NC(CS)C(=O)O` (configuration not stated), the Potency entry is “inactive”.

Take `Oc1ccc2c(c1)OC[C@@H](N1CCC(O)(c3ccc(F)cc3)CC1)[C@H]2O`: the Potency entry is “inactive”.

In the case of `CCCCCCCCCCCCI`, the Potency entry is “inactive”.

Consider `C=C(C)C(=O)NCCCN(C)C`, for which the Potency result is “inactive”.

Take `CCCCCCCCCCCCCCC`: the Potency result was “inactive”.

In the case of `CCC(=O)/C=C/c1ccc(OC)cc1`, the Potency entry was “inactive”.

Turning to `OC1OC[C@@H](O)[C@H](O)[C@H]1O` (some centres not stated), the Potency entry is “inactive”.

Regarding `CN(C)C(=O)C(CCN1CCC(O)(c2ccc(Cl)cc2)CC1)(c1ccccc1)c1ccccc1`, the Potency is 8.41 µM (active).

As for `CCN1CCCC(OC(=O)C(c2ccccc2)c2ccccc2)C1` (configuration not stated), the Potency was 12.7 µM (active).

With `Cn1cnc2c(=O)[nH]c(N)nc21`, the Potency result was “inactive”.

Regarding `CC(C)c1ccc2oc3nc(N)c(C(=O)O)cc3c(=O)c2c1`, the Potency result is “inactive”.

For `Cc1ccccc1Br`, the Potency result is “inactive”.

Turning to `COC(=O)C1=C(C)NC(C)=C(C(=O)OCC(C)=O)C1c1ccccc1[N+](=O)[O-]` (configuration not stated), the Potency was 8.41 µM (active).

Turning to `CC(O)CN(CCCN(C)C)CCCN(C)C` (configuration not stated), the Potency entry is “inactive”.

Regarding `CCCCC=O`, the Potency result was “inactive”.

Consider `Cc1nccn1CC1CCc2c(c3ccccc3n2C)C1=O` (configuration not stated), for which the Potency entry is “inactive”.

As for `N#CCN(CC#N)CCN(CC#N)CC#N`, the Potency result was “inactive”.

With `CN(C)N=Nc1ccccc1`, the Potency entry is “inactive”.

With `CCC(=O)Nc1cccc(N)c1`, the Potency entry is “inactive”.

In the case of `Cc1nc(-c2ccc(OCC(C)C)c(C#N)c2)sc1C(=O)O`, the Potency result was “inactive”.

On to `Cc1ccc(N)cc1[N+](=O)[O-]`, for which the Potency result was “inactive”.

Tested on in another test: not listed separately
As to the kind of experiment: qHTS assay to identify small molecule antagonists of the thyroid receptor (TR) signaling pathway (AID 743065). Note: nearly all actives have a fitted effect of over 55% in size. Note: potency is the fitted concentration of half-maximal effect. Conditions: GH3.TRE-Luc, T3-stimulated luciferase inhibition, 23.5 h; series mostly up to 70.3 µM. A digest of the protocol:
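GH3.TRE-Luc rat pituitary cells carrying two TR response elements driving luciferase were plated for 4 h, given compound plus 1 nM T3 (final), and incubated 23.5 h at 37 C. ONE-Glo luminescence measured reporter inhibition; CellTiter-Fluor fluorescence tracked cytotoxicity.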
As to `O=C(O)c1ccccc1S`, the Potency result was “inactive”.

Turning to `c1ccc2cnncc2c1`, the Potency entry is “inactive”.

Take `CCCCC1CCCCC(=O)O1` (configuration not stated): the Potency result is “inactive”.

With `O=S(=O)(O)c1ccccc1O`, the Potency entry was “inactive”.

As to `CCc1cc(S(=O)(=O)O)c2cc(C(C)C)cccc1-2`, the Potency result was “inactive”.

With `c1ccc(SCCSc2ccccc2)cc1`, the Potency result was “inactive”.

In the case of `COC(C(=O)O)c1ccccc1` (configuration not stated), the Potency entry was “inactive”.

Regarding `CC1=CC(C)C(C=O)C(C)C1` (configuration not stated), the Potency result was “inactive”.

`c1cc(CN2CCCCC2)cc(OCCCNc2nc3ccccc3s2)c1`: the Potency was 23.7 µM (active).

In the case of `COC(=O)[C@H]1[C@H]2C[C@@H]3c4[nH]c5cc(OC)ccc5c4CCN3C[C@H]2C[C@@H](OC(=O)COc2ccc(OC)cc2)[C@@H]1OC`, the Potency was 23.7 µM (active).

As to `NC(CS)C(=O)O` (configuration not stated), the Potency entry was “inactive”.

On to `Oc1ccc2c(c1)OC[C@@H](N1CCC(O)(c3ccc(F)cc3)CC1)[C@H]2O`, for which the Potency result was “inactive”.

For the compound `CCCCCCCCCCCCI`, the Potency result was “inactive”.

As to `C=C(C)C(=O)NCCCN(C)C`, the Potency result was “inactive”.

With `CCCCCCCCCCCCCCC`, the Potency entry is “inactive”.

With `OC1OC[C@@H](O)[C@H](O)[C@H]1O` (some centres not stated), the Potency result was “inactive”.

For the compound `CN(C)C(=O)C(CCN1CCC(O)(c2ccc(Cl)cc2)CC1)(c1ccccc1)c1ccccc1`, the Potency was 8.41 µM (active).

As for `Cn1cnc2c(=O)[nH]c(N)nc21`, the Potency entry was “inactive”.

With `CCCCOCC(C)OCC(C)O` (configuration not stated), the Potency result was “inactive”.

As for `COC(=O)C1=C(C)NC(C)=C(C(=O)OCC(C)=O)C1c1ccccc1[N+](=O)[O-]` (configuration not stated), the Potency is 7.5 µM (active).

With `CC(O)CN(CCCN(C)C)CCCN(C)C` (configuration not stated), the Potency entry was “inactive”.

Take `CCCCC=O`: the Potency result is “inactive”.

Turning to `N#CCN(CC#N)CCN(CC#N)CC#N`, the Potency entry was “inactive”.

Take `CN(C)N=Nc1ccccc1`: the Potency result is “inactive”.

With `Cc1nc(-c2ccc(OCC(C)C)c(C#N)c2)sc1C(=O)O`, the Potency was 13.3 µM (active).

Regarding `Cc1ccc(N)cc1[N+](=O)[O-]`, the Potency entry is “inactive”.

The next test relates to thyroid hormone receptor (rat, GH3 cells). The experiment in a line: qHTS assay to identify small molecule agonists of the thyroid receptor (TR) signaling pathway (AID 743066; calls by dose curve). The conditions noted are these: GH3.TRE-Luc cells, TR agonist luciferase, 24 h; series mostly up to 83.9 µM.
Turning to `O=C(O)c1ccccc1S`, the Potency result is “inactive”.

On to `c1ccc2cnncc2c1`, for which the Potency result was “inactive”.

Take `O=S(=O)(O)c1ccccc1O`: the Potency result was “inactive”.

As to `CCc1cc(S(=O)(=O)O)c2cc(C(C)C)cccc1-2`, the Potency result is “inactive”.

With `C=C(C)[C@@H]1CCC2=CC(=O)C[C@@H](C)[C@]2(C)C1`, the Potency entry was “inactive”.

As to `c1ccc(SCCSc2ccccc2)cc1`, the Potency entry is “inactive”.

In the case of `COC(C(=O)O)c1ccccc1` (configuration not stated), the Potency result is “inactive”.

With `CC1=CC(C)C(C=O)C(C)C1` (configuration not stated), the Potency entry was “inactive”.

As for `COc1ccc(N=[N+]([O-])c2ccc(OC)cc2)cc1`, the Potency entry was “inactive”.

Consider `NC(CS)C(=O)O` (configuration not stated), for which the Potency entry was “inactive”.

As to `CCCCCCCCCCCCI`, the Potency entry was “inactive”.

For `CCCCCCCCCCCCCCC`, the Potency entry was “inactive”.

Consider `CCC(=O)/C=C/c1ccc(OC)cc1`, for which the Potency entry was “inactive”.

Take `OC1OC[C@@H](O)[C@H](O)[C@H]1O` (some centres not stated): the Potency result is “inactive”.

Regarding `CCN1CCCC(OC(=O)C(c2ccccc2)c2ccccc2)C1` (configuration not stated), the Potency entry is “inactive”.

`Cn1cnc2c(=O)[nH]c(N)nc21`: the Potency entry was “inactive”.

Consider `CCCCOCC(C)OCC(C)O` (configuration not stated), for which the Potency entry was “inactive”.

With `CC(C)c1ccc2oc3nc(N)c(C(=O)O)cc3c(=O)c2c1`, the Potency entry is “inactive”.

For `CC(O)CN(CCCN(C)C)CCCN(C)C` (configuration not stated), the Potency entry was “inactive”.

As to `CCCCC=O`, the Potency entry is “inactive”.

Take `Cc1nccn1CC1CCc2c(c3ccccc3n2C)C1=O` (configuration not stated): the Potency entry was “inactive”.

Consider `N#CCN(CC#N)CCN(CC#N)CC#N`, for which the Potency entry is “inactive”.

As for `CN(C)N=Nc1ccccc1`, the Potency result is “inactive”.

In the case of `Cc1nc(-c2ccc(OCC(C)C)c(C#N)c2)sc1C(=O)O`, the Potency entry was “inactive”.

Regarding `Cc1ccc(N)cc1[N+](=O)[O-]`, the Potency result was “inactive”.
